{"source": "PubChem BioAssay AID1422", "about": "(Emory University Molecular Libraries Screening Center, 2008)", "note": "“And” between values parts separate entries of the source, which are not always exact repeats. Identical values can stand only once. In all, about 260,000 compounds went through this assay and about 1,300 (0.5%) were called active.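 Rule for the calls: active = percent inhibition above 40 after rounding to a whole number; inactive = the rest.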 Only a selection was taken, and actives are over-represented in it overall. Some structures have more than one record in an assay (separate samples or runs), and their calls can disagree."}
{"biological_target": "Prostaglandin E2 receptor EP2 subtype (Homo sapiens) (UniProt P43116)", "sequence (P43116 whole entry, looked up)": "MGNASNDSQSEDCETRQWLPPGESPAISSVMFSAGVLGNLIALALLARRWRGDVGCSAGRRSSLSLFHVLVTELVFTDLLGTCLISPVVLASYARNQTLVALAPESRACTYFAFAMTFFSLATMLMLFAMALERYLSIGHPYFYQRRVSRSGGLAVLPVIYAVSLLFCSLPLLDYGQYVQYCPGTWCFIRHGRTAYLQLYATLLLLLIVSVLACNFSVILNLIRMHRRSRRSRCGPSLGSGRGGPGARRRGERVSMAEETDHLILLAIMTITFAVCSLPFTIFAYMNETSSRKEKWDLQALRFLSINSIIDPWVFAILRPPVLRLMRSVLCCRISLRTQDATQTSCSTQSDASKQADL", "test": "human EP2 receptor antagonists, primary screen, TR-FRET cAMP, C6 glioma cells (AID 1422);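 note: rat C6 glioma host cells with rolipram phosphodiesterase inhibitor present; the protocol text gives 20 µM as final concentration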", "settings": "C6 glioma cells expressing human EP2, cAMP TR-FRET; at 25 µM; stronger effect = higher value; cells stimulated with saturating PGE2"}
{"smiles": "Cc1ccc2nc(-c3ccc(SCC(=O)Nc4cc(C)on4)nc3)[nH]c2c1", "inhibition": "64.2% (active) and 20.1% (inactive)"}
{"smiles": "Cc1ccc2c(c1)C1CN(C)CCC1N2C(=O)c1ccccc1NS(=O)(=O)c1ccc(F)cc1C", "note": "(stereo unspecified)", "inhibition": "8.83% (inactive)"}
{"smiles": "CC(C)C(NC(=O)OCc1ccccc1)C(=O)OCC(=O)N1C(C)CCCC1C", "note": "(stereo unspecified)", "inhibition": "12.2% (inactive)"}
{"smiles": "COc1cc(C=C2C(=O)OC3(CCCC3)OC2=O)ccc1OCc1ccccc1F", "inhibition": "13.4% (inactive)"}
{"smiles": "CCOc1cc(-c2c(C#N)c(N)nc(-c3ccccc3)c2CC)ccc1O", "inhibition": "42.1% (active)"}
{"smiles": "OC(CN1CCC(O)(c2cccc(C(F)(F)F)c2)CC1)c1ccccc1", "note": "(stereo unspecified)", "inhibition": "5.58% (inactive)"}
{"smiles": "COc1ccccc1C1(NC(=O)c2snnc2C)CCCC1", "inhibition": "10.4% (inactive)"}
{"smiles": "O=C(Nn1c(-c2ccccc2)nc2ccccc2c1=O)c1ccc([N+](=O)[O-])cc1", "inhibition": "6.91% (inactive)"}
{"smiles": "COc1ccc(C(c2nnnn2C(C)(C)C)N2CCN(c3ccc(OC)cc3)CC2)cc1", "note": "(stereo unspecified)", "inhibition": "10.7% (inactive)"}
{"smiles": "COc1ccc2cc(CN(C(=O)Nc3ccc(F)cc3)C3CCCC3)c(=O)[nH]c2c1", "inhibition": "8.38% (inactive)"}
{"smiles": "O=C(/C=C/c1ccc(Cl)c([N+](=O)[O-])c1)c1cccnc1", "inhibition": "43.7% (active)"}
{"smiles": "Oc1ccccc1-c1nc2cnccn2c1NCc1ccccc1", "inhibition": "9.33% (inactive)"}
{"smiles": "COc1ccc2c(c1)N(C)/C(=c1\\s/c(=C3\\SC(=S)N(C)C3=O)n(C)c1=O)S2", "inhibition": "17.4% (inactive)"}
{"smiles": "CN(C)c1ncc(CN2CCC(O)(c3ccccc3F)CC2)cn1", "inhibition": "5.6% (inactive)"}
{"smiles": "Cc1ccc(-n2ccc(=O)c(C(=O)O)n2)cc1", "inhibition": "11.4% (inactive)"}
{"smiles": "COc1ccc(C2(NC(=O)c3ccc(N4CCCCS4(=O)=O)cc3)CCCC2)cc1", "inhibition": "6.96% (inactive)"}
{"smiles": "Cc1ncc([N+](=O)[O-])n1Cc1nnc(N)s1", "inhibition": "11.5% (inactive)"}
{"smiles": "O=S(=O)(O)c1ccc(O)c2ncccc12.O=S(=O)(O)c1ccc(O)c2ncccc12.[Zn]", "inhibition": "45.1% (active)"}
{"smiles": "COC(=O)C(C)NC(=O)COc1ccc2ccccc2c1", "note": "(stereo unspecified)", "inhibition": "8.28% (inactive)"}
{"smiles": "Cc1c(NC(=O)c2cc(-c3ccc(Cl)s3)nc3ccccc23)c(=O)n(-c2ccccc2)n1C", "inhibition": "13.1% (inactive)"}
{"smiles": "O=C1c2cccc3cc(Br)cc(c23)C(=O)N1Nc1ccccc1", "inhibition": "7.35% (inactive)"}
{"smiles": "O=C(O)CC1=C(Nc2ccccc2)C(=O)N(c2ccccc2)C1c1ccc(Cl)cc1", "note": "(stereo unspecified)", "inhibition": "5.93% (inactive)"}
{"smiles": "CCOc1cc(-c2cc(-c3ccc(OC)cc3)nc(N)c2C#N)ccc1O", "inhibition": "13.6% (inactive) and 5.97% (inactive)"}
{"smiles": "CN(C)CCCNC(=O)C(=O)Nc1ccc2c(c1)OCO2", "inhibition": "13.4% (inactive)"}
{"smiles": "Cc1cc2ccccc2n1CCC(=O)O", "inhibition": "7.85% (inactive)"}
{"smiles": "COc1ccc(N(Cc2cc3cc(OC)ccc3[nH]c2=O)S(C)(=O)=O)cc1", "inhibition": "6.17% (inactive)"}
{"smiles": "Cc1cccc(NC(=S)N(Cc2cc3ccc(C)c(C)c3[nH]c2=O)CC2CCCO2)c1", "note": "(stereo unspecified)", "inhibition": "8.93% (inactive)"}
{"smiles": "COc1ccc2[nH]c(=O)c(CN(Cc3ccc4c(c3)OCO4)S(=O)(=O)c3ccc(F)cc3)cc2c1", "inhibition": "12% (inactive)"}
{"smiles": "Cc1cc(C)cc(NC(=O)CSc2nc3c(c(=O)n(C)c(=O)n3C)n2C(C)C)c1", "inhibition": "5.34% (inactive)"}
{"smiles": "Cc1[nH]c2ccc(-c3nnc(SCCC#N)n3C)cc2c1C", "inhibition": "10.1% (inactive)"}
{"smiles": "O=C1C=CC(=O)N1c1ccc(N2CCCCC2)cc1", "inhibition": "106% (active)"}
{"smiles": "Cc1ccc(-c2nc3ccccc3[nH]c2=O)cc1", "inhibition": "12.3% (inactive)"}
{"smiles": "Cc1nc(NC(=O)CSc2nnc3c(C)cc4cc5c(cc4n23)OCCO5)sc1C", "inhibition": "40.1% (active)"}
{"smiles": "CCc1c(-c2ccccc2)nc(N)c(C#N)c1-c1cccs1", "inhibition": "5.93% (inactive)"}
{"smiles": "CCn1c(=O)n(CC)c2cc(CN(Cc3ccc(C)s3)CC(C)O)ccc21", "note": "(stereo unspecified)", "inhibition": "1.95% (inactive)"}
{"smiles": "CCN1CCN(C(=O)Nc2cccc(Cl)c2)CC1", "inhibition": "10.7% (inactive)"}
{"smiles": "Cc1cc(Cl)ccc1OCC(=O)Oc1c(Cl)c(Cl)c(Cl)c(Cl)c1Cl", "inhibition": "50.2% (active)"}
{"smiles": "CCN1CCN(CCNC(=O)c2ccc(/C=C3/Sc4ccccc4N(Cc4cccc(C)c4)C3=O)cc2)CC1", "inhibition": "15.1% (inactive)"}
{"smiles": "O=[N+]([O-])c1cc([N+](=O)[O-])c2cccnc2c1O", "inhibition": "7.12% (inactive)"}
{"smiles": "ClC(Cl)(Cl)C(N1CCN(c2ccccc2)CC1)N1CCN(c2ccccc2)CC1", "inhibition": "46.7% (active)"}
{"smiles": "Cc1cc(C)c2[nH]c(C)c(CN(C)Cc3ccccc3)c(=O)c2c1", "inhibition": "12% (inactive)"}
{"smiles": "COc1ccc(CN(Cc2cccnc2)C2CC(C)(C)NC(C)(C)C2)cc1OC", "inhibition": "9.23% (inactive)"}
{"smiles": "COc1ccccc1CC(=O)Nc1ccc([N+](=O)[O-])cc1OC", "inhibition": "2.1% (inactive)"}
{"smiles": "COc1ccccc1OCC(O)Cn1c(=N)n(C)c2ccccc21", "note": "(stereo unspecified)", "inhibition": "8.65% (inactive)"}
{"smiles": "COc1cccc(/C=N/Nc2cc(C)nc(-c3ccccc3O)n2)c1O", "inhibition": "39.9% (active)"}
{"smiles": "O=c1cc(CSc2nnc(Cn3nnc4ccccc43)o2)c2ccccc2[nH]1", "inhibition": "7.33% (inactive)"}
{"smiles": "N#CC1=C(N)Oc2cc(O)ccc2C1C1CCCCC1", "note": "(stereo unspecified)", "inhibition": "7.43% (inactive)"}
{"smiles": "CC(C)(C)C1=NN(CC(=O)NCc2ccncc2)C(=O)c2cc3ccccc3n2C1", "inhibition": "4.49% (inactive)"}
{"smiles": "COc1ccc(CNC(=O)CCSc2nc(-c3ccco3)cc(C(F)(F)F)n2)cc1", "inhibition": "9.17% (inactive)"}
{"smiles": "COC(=O)c1ccc(Cn2nc([N+](=O)[O-])c(Cl)c2C)cc1", "inhibition": "12.7% (inactive)"}
{"smiles": "COc1ccc(C(O)CN2CCC(O)(c3ccc4c(c3)OCO4)CC2)cc1", "note": "(stereo unspecified)", "inhibition": "6.32% (inactive)"}
{"smiles": "CCc1cc2cc3c(cc2nc1SCC(=O)Nc1ccccc1Br)OCCO3", "inhibition": "8.66% (inactive)"}
{"smiles": "CC(C)OCCCNC(=O)c1cc(Sc2ccc(F)cc2)nc2ccccc12", "inhibition": "8.64% (inactive)"}
{"smiles": "CCOC(=O)c1cc(-c2ccc(Cl)s2)nc2c1c(C)nn2C", "inhibition": "41.6% (active)"}
{"smiles": "CCn1cc(C(=O)N[C@@H](C)Cn2nnc3ccccc32)c(=O)c2ccc(C)nc21", "inhibition": "9.07% (inactive)"}
{"smiles": "O=C(/C=C/c1ccc(Cl)c([N+](=O)[O-])c1)c1ccc(O)cc1", "inhibition": "2.09% (inactive)"}
{"smiles": "Clc1ccc(Nc2ncnc3c2nnn3Cc2ccccc2)cc1", "inhibition": "7.31% (inactive)"}
{"smiles": "CC1CCc2c(sc3ncn4c(SCC(=O)N5CCc6ccccc65)nnc4c23)C1", "note": "(stereo unspecified)", "inhibition": "16.8% (inactive)"}
{"smiles": "COc1ccc2[nH]c3ccc(OC)cc3c2c1", "inhibition": "6.17% (inactive)"}
{"smiles": "O=[N+]([O-])c1cc(Br)c(O)c(/C=N/Nc2nc3ccccc3s2)c1", "inhibition": "77% (active)"}
{"smiles": "Cc1ccc(C(=O)C2=C(O)C(=O)N(Cc3ccccc3)C2c2ccncc2)o1", "note": "(stereo unspecified)", "inhibition": "17.6% (inactive)"}
{"smiles": "C=C(C)Cn1c(N2CCC(C)CC2)nc2c1c(=O)[nH]c(=O)n2C", "inhibition": "10.2% (inactive)"}
{"smiles": "CCOc1ccccc1NC(=O)CSc1nnnn1-c1ccc(F)cc1", "inhibition": "10.9% (inactive)"}
{"smiles": "COC(=O)c1ccccc1NC(=O)CSc1nnc2c(C)cc3cc4c(cc3n12)OCCO4", "inhibition": "7.88% (inactive)"}
{"smiles": "CCc1ccc2nc3sc(C(=O)NCc4ccc5c(c4)OCO5)c(N)c3cc2c1", "inhibition": "13.9% (inactive)"}
{"smiles": "COc1ccc(-c2cc(C(F)(F)F)nc(SCCC(=O)N3CCCCC3C)n2)cc1", "note": "(stereo unspecified)", "inhibition": "12.1% (inactive)"}
{"smiles": "COC(=O)c1c(NC(=O)Cc2cccs2)sc(C(=O)Nc2cccc(Cl)c2)c1C", "inhibition": "8.6% (inactive)"}
{"smiles": "CC1Cc2cc(C(O)CN3CCCC3)ccc2N1C(=O)C(C)(C)C", "note": "(stereo unspecified)", "inhibition": "6.03% (inactive)"}
{"smiles": "Cc1ccc(NC=C2C(=O)OC(C)(C)OC2=O)cc1Cl", "inhibition": "10% (inactive)"}
{"smiles": "CCOc1ccc2nc(NC(=O)c3ccc(NC(C)=O)cc3)sc2c1", "inhibition": "11.4% (inactive)"}
{"smiles": "COc1ccc2[nH]c(=O)c(CN(CCCN(C)C)C(=S)Nc3ccccc3)cc2c1", "inhibition": "9.95% (inactive)"}
{"smiles": "COc1cc(OC)cc(-n2nnnc2SCC(=O)N2CCN(C)CC2)c1", "inhibition": "10.8% (inactive)"}
{"smiles": "COc1ccc(C(=O)O/N=C(\\N)Cc2ccc(Cl)cc2Cl)cc1OC", "inhibition": "14.2% (inactive)"}
{"smiles": "CC(=O)Nc1ccc(-c2csc(NC(=O)Nc3ccccc3)n2)cc1", "inhibition": "55% (active)"}
{"smiles": "O=C(O)[C@@H]1CS[C@]2(CCCN(Cc3ccccc3)C2)N1", "inhibition": "46.7% (active)"}
{"smiles": "Cc1ccc(-c2cc(N)c(=O)n(CC(=O)N3c4ccccc4CC3C)n2)o1", "note": "(stereo unspecified)", "inhibition": "9.35% (inactive)"}
{"smiles": "COc1cc(C)c(CNC(=O)c2cccc(-n3cnnc3)c2)cc1C(C)C", "inhibition": "4.98% (inactive)"}
{"smiles": "Cc1cc(C(=O)NCCc2ccc(Cl)cc2)n(-c2ccccc2)n1", "inhibition": "6.8% (inactive)"}
{"smiles": "Cc1ccc(C)c2nc(SCC(=O)Nc3ccccc3-c3ccccc3)c(C#N)cc12", "inhibition": "13.9% (inactive)"}
{"smiles": "CC(Nc1nc(N2CCCC2)nc2ccccc12)c1ccccc1", "note": "(stereo unspecified)", "inhibition": "48.2% (active)"}
{"smiles": "N#CSc1ccc(N2CCCCC2)cc1", "inhibition": "6.1% (inactive)"}
{"smiles": "C/C(N[O-])=C(\\C)[N+]([O-])=[Co].CC(=N\\[O-])/C(C)=N/[O-].[CH2-]CCN1CCOCC1.c1ccncc1", "inhibition": "42.1% (active)"}
{"smiles": "C/C(Cl)=C\\CSc1nc(N2CCOCC2)c2c(c1C#N)CC(C)(C)OC2", "inhibition": "9.2% (inactive)"}
{"smiles": "Cc1ccc(SCCC(=O)Nc2cc(C)on2)cc1", "inhibition": "1.47% (inactive)"}
{"smiles": "COc1ccc(Cc2nnc(NC(=O)Cc3ccc(Cl)cc3)s2)cc1OC", "inhibition": "9.47% (inactive)"}
{"smiles": "Cc1ccc2c(c1)C1CN(C)CCC1N2C(=S)Nc1ccc(OC(F)F)cc1", "note": "(stereo unspecified)", "inhibition": "112% (active)"}
{"smiles": "O=C1C=C(c2ccc(Cl)cc2)C(=O)N1Nc1ccccc1", "inhibition": "134% (active)"}
{"smiles": "COc1ccc(C(c2nnnn2CC2CCCO2)N2CCN(C3CCCCC3)CC2)cc1", "note": "(stereo unspecified)", "inhibition": "1.12% (inactive)"}
{"smiles": "COc1ccc(CNc2sc3c(c2C(=O)Nc2ccccc2OC)CCC3)cc1", "inhibition": "8.59% (inactive)"}
{"smiles": "Nc1nc(SCc2ccc([N+](=O)[O-])cc2)c2ncn(C3OC(CO)C(O)C3O)c2n1", "note": "(stereo unspecified)", "inhibition": "9.89% (inactive)"}
{"smiles": "Fc1ccc2[nH]c3c(N4CCSCC4)ncnc3c2c1", "inhibition": "59.2% (active)"}
